Experimental data from article PMC7862700, “An all-to-all approach to the identification of sequence-specific readers for epigenetic DNA modifications on cytosine”.

How the values were obtained:
Experiment in all cases: DAPPL (digital affinity profiling via proximity ligation, sequencing); 10 mM Tris-HCl pH 7.5, 50 mM NaCl, 1 mM DTT, 4% glycerol, room temperature, 30 min; GST-TFs on glutathione beads, 16-mer random dsDNA library, 0.1% formaldehyde crosslink after washing; high values mean tight binding
Conditions in all cases: protein: recombinant; tags: N-terminal GST; dsDNA, one strand shown
ERF = biological target: T1, ERF (Homo sapiens, UniProt P50548 1-548)
T1 sequence: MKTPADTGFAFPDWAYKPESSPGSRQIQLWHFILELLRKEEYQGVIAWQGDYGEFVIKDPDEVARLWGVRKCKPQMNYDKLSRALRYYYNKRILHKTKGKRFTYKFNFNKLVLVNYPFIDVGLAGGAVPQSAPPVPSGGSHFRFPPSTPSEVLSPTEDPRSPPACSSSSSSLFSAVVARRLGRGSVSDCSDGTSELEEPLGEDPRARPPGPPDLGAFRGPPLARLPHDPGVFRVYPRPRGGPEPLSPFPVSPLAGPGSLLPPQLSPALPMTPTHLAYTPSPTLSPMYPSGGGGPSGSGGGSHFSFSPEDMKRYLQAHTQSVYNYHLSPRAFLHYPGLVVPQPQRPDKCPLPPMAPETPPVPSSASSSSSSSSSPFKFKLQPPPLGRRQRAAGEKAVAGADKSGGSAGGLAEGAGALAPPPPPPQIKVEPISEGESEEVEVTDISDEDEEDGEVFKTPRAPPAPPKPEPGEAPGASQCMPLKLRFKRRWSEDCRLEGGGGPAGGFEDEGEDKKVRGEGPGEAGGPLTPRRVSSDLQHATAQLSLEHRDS
Summary of the method: (§1)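 GST fusions of human transcription factors were expressed in yeast and captured with glutathione beads. Once given DNA barcodes and pooled alongside a tag-only sample, they were incubated for 30 min at room temperature with 200 nmole of a random double-stranded 16-mer DNA library in Tris/NaCl/DTT/glycerol buffer, then washed, crosslinked (0.1% formaldehyde), proximity-ligated, PCR-amplified and sequenced on an Illumina NextSeq500. The binding signal of each hexamer is its read frequency for a factor divided by its frequency for the tag-only sample.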

ETV3L = biological target: T2, ETV3L (Homo sapiens, UniProt Q6ZN32 1-361)
T2 sequence: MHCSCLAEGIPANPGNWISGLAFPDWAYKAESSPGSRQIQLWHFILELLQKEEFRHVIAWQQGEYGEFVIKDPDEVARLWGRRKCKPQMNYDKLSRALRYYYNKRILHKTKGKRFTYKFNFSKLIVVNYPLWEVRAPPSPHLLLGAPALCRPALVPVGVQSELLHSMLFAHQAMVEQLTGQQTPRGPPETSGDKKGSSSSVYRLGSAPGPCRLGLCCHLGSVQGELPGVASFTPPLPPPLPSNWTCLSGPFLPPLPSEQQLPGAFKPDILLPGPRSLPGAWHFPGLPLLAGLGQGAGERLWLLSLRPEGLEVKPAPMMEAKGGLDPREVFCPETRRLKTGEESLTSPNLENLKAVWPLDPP
Summary of the method: as §1

ETS2 = biological target: T3, ETS2 (Homo sapiens, UniProt P15036 1-469)
T3 sequence: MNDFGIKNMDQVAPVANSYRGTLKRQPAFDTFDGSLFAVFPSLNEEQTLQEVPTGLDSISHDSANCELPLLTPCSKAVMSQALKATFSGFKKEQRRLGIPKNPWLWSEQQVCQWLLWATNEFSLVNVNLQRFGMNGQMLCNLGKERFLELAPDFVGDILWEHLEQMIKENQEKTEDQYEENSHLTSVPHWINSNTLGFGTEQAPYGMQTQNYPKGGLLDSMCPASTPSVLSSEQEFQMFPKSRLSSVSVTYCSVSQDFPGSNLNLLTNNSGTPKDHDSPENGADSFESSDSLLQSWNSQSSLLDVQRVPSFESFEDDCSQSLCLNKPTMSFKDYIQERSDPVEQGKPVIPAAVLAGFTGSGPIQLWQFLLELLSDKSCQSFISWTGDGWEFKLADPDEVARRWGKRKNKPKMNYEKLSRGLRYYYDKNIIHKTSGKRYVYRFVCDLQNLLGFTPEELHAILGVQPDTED
Summary of the method: as §1

SPDEF = biological target: T4, SPDEF (Homo sapiens, UniProt O95238 1-335)
T4 sequence: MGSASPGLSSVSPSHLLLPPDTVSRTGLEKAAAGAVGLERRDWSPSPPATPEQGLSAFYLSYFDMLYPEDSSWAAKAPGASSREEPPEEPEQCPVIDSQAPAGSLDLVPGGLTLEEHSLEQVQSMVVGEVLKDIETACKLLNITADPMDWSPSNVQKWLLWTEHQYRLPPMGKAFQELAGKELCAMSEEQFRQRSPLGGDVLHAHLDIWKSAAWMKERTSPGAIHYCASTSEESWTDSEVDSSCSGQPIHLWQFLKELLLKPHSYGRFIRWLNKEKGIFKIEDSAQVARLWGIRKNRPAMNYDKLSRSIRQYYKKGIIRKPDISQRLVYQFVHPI
Summary of the method: as §1

ETV7 = biological target: T5, ETV7 (Homo sapiens, UniProt Q9Y603 1-341)
T5 sequence: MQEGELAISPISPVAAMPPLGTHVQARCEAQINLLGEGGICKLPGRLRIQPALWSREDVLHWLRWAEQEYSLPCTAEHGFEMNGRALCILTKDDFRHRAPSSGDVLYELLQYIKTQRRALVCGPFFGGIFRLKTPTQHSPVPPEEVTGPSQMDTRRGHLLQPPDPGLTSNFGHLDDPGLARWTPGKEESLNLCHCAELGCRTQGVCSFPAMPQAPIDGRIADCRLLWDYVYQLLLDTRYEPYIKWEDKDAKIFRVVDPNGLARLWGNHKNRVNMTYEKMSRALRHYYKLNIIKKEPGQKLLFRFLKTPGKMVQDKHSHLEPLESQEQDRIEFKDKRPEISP
Summary of the method: as §1

ELF5 = biological target: T6, ELF5 (Homo sapiens, UniProt Q9UKW6-2 1-255)
T6 sequence: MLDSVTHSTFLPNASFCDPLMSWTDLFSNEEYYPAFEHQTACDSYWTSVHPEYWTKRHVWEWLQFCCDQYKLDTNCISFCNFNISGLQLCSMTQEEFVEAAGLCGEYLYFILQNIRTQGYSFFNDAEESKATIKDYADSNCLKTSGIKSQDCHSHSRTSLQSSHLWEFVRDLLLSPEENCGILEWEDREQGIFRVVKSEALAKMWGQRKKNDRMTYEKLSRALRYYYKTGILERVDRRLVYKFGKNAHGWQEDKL
Summary of the method: as §1

ETV3 = biological target: T7, ETV3 (Homo sapiens, UniProt P41162-2 1-143)
T7 sequence: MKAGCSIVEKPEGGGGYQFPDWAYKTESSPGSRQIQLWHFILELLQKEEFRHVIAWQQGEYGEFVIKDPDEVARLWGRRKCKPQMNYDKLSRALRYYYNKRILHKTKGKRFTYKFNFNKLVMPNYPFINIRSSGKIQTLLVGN
Summary of the method: as §1

ETV6 = ETV6 (Homo sapiens, UniProt P41212 1-452)
Sequence of ETV6 (P41212 whole entry): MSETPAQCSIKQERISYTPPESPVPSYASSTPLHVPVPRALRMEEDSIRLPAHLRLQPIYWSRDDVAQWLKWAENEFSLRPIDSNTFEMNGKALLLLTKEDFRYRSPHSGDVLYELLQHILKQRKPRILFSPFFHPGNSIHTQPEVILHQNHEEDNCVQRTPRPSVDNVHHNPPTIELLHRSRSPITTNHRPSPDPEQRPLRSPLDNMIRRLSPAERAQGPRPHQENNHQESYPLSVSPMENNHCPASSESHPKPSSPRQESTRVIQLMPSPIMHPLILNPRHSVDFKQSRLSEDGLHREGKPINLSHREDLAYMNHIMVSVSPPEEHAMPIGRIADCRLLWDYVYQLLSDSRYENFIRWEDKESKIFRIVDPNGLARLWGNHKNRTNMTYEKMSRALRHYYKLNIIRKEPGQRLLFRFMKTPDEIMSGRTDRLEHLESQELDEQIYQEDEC
Summary of the method: as §1

Sequence: GCGACT
- binding signal (ERF): 1.43 fold enrichment (6-mer frequency, TF over GST control)
- binding signal (ETV3L): 1.17 fold enrichment (6-mer frequency, TF over GST control)
- binding signal (ETS2): 1.15 fold enrichment (6-mer frequency, TF over GST control)
- binding signal (SPDEF): 1.13 fold enrichment (6-mer frequency, TF over GST control)
- binding signal (ETV7): 1.14 fold enrichment (6-mer frequency, TF over GST control)
- binding signal (ELF5): 1.3 fold enrichment (6-mer frequency, TF over GST control)
- binding signal (ETV3): 1.14 fold enrichment (6-mer frequency, TF over GST control)
- binding signal (ETV6): 1.16 fold enrichment (6-mer frequency, TF over GST control)

Sequence: ACCTTA
- binding signal (ERF): 1.29 fold enrichment (6-mer frequency, TF over GST control)
- binding signal (ETV3L): 1.19 fold enrichment (6-mer frequency, TF over GST control)
- binding signal (ETS2): 1.16 fold enrichment (6-mer frequency, TF over GST control)
- binding signal (SPDEF): 1.3 fold enrichment (6-mer frequency, TF over GST control)
- binding signal (ETV7): 1.21 fold enrichment (6-mer frequency, TF over GST control)
- binding signal (ELF5): 1.26 fold enrichment (6-mer frequency, TF over GST control)
- binding signal (ETV3): 1.17 fold enrichment (6-mer frequency, TF over GST control)
- binding signal (ETV6): 1.21 fold enrichment (6-mer frequency, TF over GST control)

Sequence: ACTATA
- binding signal (ERF): 1.29 fold enrichment (6-mer frequency, TF over GST control)
- binding signal (ETV3L): 1.24 fold enrichment (6-mer frequency, TF over GST control)
- binding signal (ETS2): 1.36 fold enrichment (6-mer frequency, TF over GST control)
- binding signal (SPDEF): 1.42 fold enrichment (6-mer frequency, TF over GST control)
- binding signal (ETV7): 1.28 fold enrichment (6-mer frequency, TF over GST control)
- binding signal (ELF5): 1.35 fold enrichment (6-mer frequency, TF over GST control)
- binding signal (ETV3): 1.33 fold enrichment (6-mer frequency, TF over GST control)
- binding signal (ETV6): 1.31 fold enrichment (6-mer frequency, TF over GST control)

Sequence: CCGGAT
- binding signal (ERF): 2.87 fold enrichment (6-mer frequency, TF over GST control)
- binding signal (ETV3L): 3.03 fold enrichment (6-mer frequency, TF over GST control)
- binding signal (ETS2): 3.38 fold enrichment (6-mer frequency, TF over GST control)
- binding signal (SPDEF): 6.71 fold enrichment (6-mer frequency, TF over GST control)
- binding signal (ETV7): 2.7 fold enrichment (6-mer frequency, TF over GST control)
- binding signal (ELF5): 3.7 fold enrichment (6-mer frequency, TF over GST control)
- binding signal (ETV3): 3.64 fold enrichment (6-mer frequency, TF over GST control)
- binding signal (ETV6): 3.06 fold enrichment (6-mer frequency, TF over GST control)

Sequence: ACGCCT
- binding signal (ERF): 1.15 fold enrichment (6-mer frequency, TF over GST control)
- binding signal (ETV3L): 1.31 fold enrichment (6-mer frequency, TF over GST control)
- binding signal (ETS2): 1.17 fold enrichment (6-mer frequency, TF over GST control)
- binding signal (SPDEF): 1.12 fold enrichment (6-mer frequency, TF over GST control)
- binding signal (ETV7): 1.01 fold enrichment (6-mer frequency, TF over GST control)
- binding signal (ELF5): 1.09 fold enrichment (6-mer frequency, TF over GST control)
- binding signal (ETV3): 1.19 fold enrichment (6-mer frequency, TF over GST control)
- binding signal (ETV6): 1.3 fold enrichment (6-mer frequency, TF over GST control)

Sequence: TATGGC
- binding signal (ERF): 1.25 fold enrichment (6-mer frequency, TF over GST control)
- binding signal (ETV3L): 1.23 fold enrichment (6-mer frequency, TF over GST control)
- binding signal (ETS2): 1.2 fold enrichment (6-mer frequency, TF over GST control)
- binding signal (SPDEF): 1.27 fold enrichment (6-mer frequency, TF over GST control)
- binding signal (ETV7): 1.26 fold enrichment (6-mer frequency, TF over GST control)
- binding signal (ELF5): 1.23 fold enrichment (6-mer frequency, TF over GST control)
- binding signal (ETV3): 1.31 fold enrichment (6-mer frequency, TF over GST control)
- binding signal (ETV6): 1.29 fold enrichment (6-mer frequency, TF over GST control)

Sequence: GATTCT
- binding signal (ERF): 1.13 fold enrichment (6-mer frequency, TF over GST control)
- binding signal (ETV3L): 1.17 fold enrichment (6-mer frequency, TF over GST control)
- binding signal (ETS2): 1.23 fold enrichment (6-mer frequency, TF over GST control)
- binding signal (SPDEF): 1.09 fold enrichment (6-mer frequency, TF over GST control)
- binding signal (ETV7): 1.23 fold enrichment (6-mer frequency, TF over GST control)
- binding signal (ELF5): 1.11 fold enrichment (6-mer frequency, TF over GST control)
- binding signal (ETV3): 1.28 fold enrichment (6-mer frequency, TF over GST control)
- binding signal (ETV6): 1.19 fold enrichment (6-mer frequency, TF over GST control)

Sequence: CCTACG
- binding signal (ERF): 1.37 fold enrichment (6-mer frequency, TF over GST control)
- binding signal (ETV3L): 1.59 fold enrichment (6-mer frequency, TF over GST control)
- binding signal (ETS2): 1.35 fold enrichment (6-mer frequency, TF over GST control)
- binding signal (SPDEF): 1.41 fold enrichment (6-mer frequency, TF over GST control)
- binding signal (ETV7): 1.49 fold enrichment (6-mer frequency, TF over GST control)
- binding signal (ELF5): 1.43 fold enrichment (6-mer frequency, TF over GST control)
- binding signal (ETV3): 1.38 fold enrichment (6-mer frequency, TF over GST control)
- binding signal (ETV6): 1.61 fold enrichment (6-mer frequency, TF over GST control)
